# Measured values published in PubChem BioAssay (NCI).
# Where “and” joins values, the source holds several entries; their conditions need not be identical. Equal values may be shown once. Compounds without any hit were thinned out: in the full panel of roughly 79,000, 15% have a hit. Unmarked numbers belong to inactive results. Calls of active or inactive are those of the source. No stated cut-off is given here; in the data, active means growth inhibition above about 70%; inactive means the rest.
# Test: NCI Yeast Anticancer Drug Screen. Data for the rad50 strain (AID 155);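 further: 0% = growth of vehicle-only cultures of the same strain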
# Details: S. cerevisiae rad50 strain growth inhibition, stronger effect = higher value
# Method: Growth inhibition of yeast strains with defined genetic alterations is measured as a screen for potential anti-cancer activity. Selected strains with alterations in DNA damage repair or cell cycle control were exposed to compounds and growth inhibition was measured relative to vehicle treated controls. The strain used in this assay is rad50
# [1] = at 5.0 µM (retest, dose inferred, filed as 0.5)
# [2] = at 50.0 µM (retest, dose inferred, filed as 5.0)
SMILES,growth inhibition [1],growth inhibition [2],growth inhibition (at 50.0 µM)
CN=C(N)N/N=C(\C)c1ccc2c(c1)Cc1ccccc1-2,32%,98% (active),77.5% (active)
CCCCCCCCCCCCCCCC[N+](C)(C)C,53%,94% (active),91.3% (active)
C=C1C(=O)OC2CC3(C)CCCC(C)C3=CC12 (stereo not given),18%,27%,49.5%
CC(/C=N/NC(N)=S)Cc1ccc(C(C)C)cc1 (stereo not given),28%,82% (active),91.3% (active)
[O-][n+]1cccc2cccc(O)c21,2%,61%,
O=C(O)c1cc2c(s1)C(=O)c1sccc1C2=O,37%,75% (active),71.5% (active)
Oc1c(C(Nc2ccccc2)c2ccccc2)ccc2cccnc12 (stereo not given),-5%,92% (active),96.9% (active)
Cn1c(COC(=O)NC2CCCCC2)c(COC(=O)NC2CCCCC2)c2ccc3cc(Cl)c(Cl)cc3c21,8%,31%,18.1%
Clc1ccc(Cc2nc3ccccc3s2)cc1,-5%,99% (active),99.2% (active)
CCC(=O)c1cc([N+](=O)[O-])c(Br)s1,99% (active),99% (active),99.7% (active)
CCCCCCCCCCCC[n+]1ccc2ccccc2c1,97% (active),99% (active),99.6% (active)
CC(=O)OC(COC(=O)c1ccccc1)C(OC(C)=O)C(OC(C)=O)C(COC(=O)c1ccccc1)OC(C)=O (stereo not given),,,3.7% and 3.5%
N#CC1OC1c1cccc[n+]1[O-] (stereo not given),,,9.05% and 4.6%
CC(O)c1nc2c([nH]1)c(=O)n(C)c(=O)n2C (stereo not given),,,-4.3% and -3.1%
O=C(O)c1cc(O)c(O)c(O)c1,,,5.3% and 1.55%
CC(O)(c1cccc(Cl)c1)C(c1ccccc1)c1ccccn1 (stereo not given),,,82.6% (active) and 97.7% (active)
Cc1cc(C(=O)O)c(CN2C(=O)c3ccccc3C2=O)c(=O)n1C,,,-11.3% and -1.15%
O=C1CCSSCCC(=O)NCCN1,,,7.95% and -6.4%
NCCCNCCSSC/C=C\CSSCCNCCCN,,,1.9% and -5.5%
